Nine molecules from PubChem BioAssay can be followed below.

Molecules are shown by their SMILES. Active and inactive are the calls of the source. Unless noted, how the calls were made is not given here.

Test [1] in a line: resazurin metabolic signal in HepG2 cells – cell-based, resazurin fluorescence, 24 h, PK04 Diversity Set, profiling panel (AID 1172). The conditions noted are these: HepG2 viability, higher = more signal.
A short description of test [2]: budding yeast growth changes without added modifier – OD600, strain BY4716, 24 h, basal condition, primary screen (AID 1173). The following applies: S. cerevisiae BY4716 growth, OD600, 24 h; higher = more signal, called active from +8 up or from −8 down.
Test [3] can be described thus: viability profiling in MM1S myeloma cells – cell-based, resazurin fluorescence, basal, 24 h, PK04 Diversity Set, profiling panel (AID 1174).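 Further: MM1S multiple myeloma cell line.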 The conditions noted are these: higher = more signal, called active from +8 up or from −8 down. (Alamar Blue is a resazurin reagent that responds to reducing activity.)
For test [4], the target named is Dihydroorotate dehydrogenase (quinone), mitochondrial (Plasmodium falciparum (isolate 3D7)) (UniProt Q08210). As to the kind of experiment: inhibition of P. falciparum DHODH – biochemical, C-terminal His tag, absorbance 600 nm, primary screen (AID 1175).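 Further: recombinant parasite enzyme with a five histidine tag at its C terminus.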 The conditions noted are these: PfDHODH enzyme, DCIP absorbance 600 nm; higher = more signal, called active from +8 up or from −8 down.

Test [5] can be described thus: inhibition of PAO1 biofilm formation – strain PAO1, LB-PBS medium, absorbance 600 nm, primary screen (AID 1176). The conditions noted are these: P. aeruginosa PAO1 growth/biofilm, A600, 12 h; higher = more signal.
The nature of test [6]: growth modulation of vineyard yeast isolate – strain RM11-1a, OD600, basal, 24 h, primary screen (AID 1177).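 Further: cultures grown under basal conditions with no added stressor.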 The conditions noted are these: S. cerevisiae RM11-1a growth, OD600, 24 h; higher = more signal, called active from +8 up or from −8 down.
Test [7] in a line: growth of efflux-deficient E. coli DRC39 – strain DRC39, OD650, 24 h, E. coli filamentation inducers, primary screen (AID 1178).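 Further: growth measured as culture turbidity by optical density at 650 nm.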 The conditions noted are these: E. coli DRC39 acrAB, higher = more signal, called active from +8 up or from −8 down.
The nature of test [8]: growth of efflux-deficient E. coli DRC39 – strain DRC39, OD650, 48 h, E. coli filamentation inducers, primary screen (AID 1179).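 Further: screen aims at cell division blockers that make cells filament.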 The conditions noted are these: E. coli DRC39 delta-acrAB growth, higher = more signal, called active from +8 up or from −8 down.
Test [9] is described as follows: viability profiling in RPMI8226 myeloma cells – cell-based, resazurin fluorescence, basal, 24 h, PK04 Diversity Set, profiling panel (AID 1180).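 Further: RPMI8826 multiple myeloma cell line at 5000 cells per well.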 The conditions noted are these: higher = more signal.
The target of test [10] is E3 ubiquitin-protein ligase XIAP (Homo sapiens) (UniProt P98170). Briefly: small molecules binding XIAP protein – biophysical, small-molecule microarray, fluorescence 635 nm, primary screen (AID 1181).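 Further: score merges 667 nm emission and signal to noise over triplicate slides.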 The following applies: higher = more signal.
The test system of test [11] is XIP peptide (Xip251-270) binding. As to the kind of experiment: XIP fragment 251-270 binding compounds – biochemical, small-molecule microarray, fluorescence 635/667 nm, 0.1 µg/mL protein, primary screen (AID 1182). The following applies: fluorescent protein binding, 635 nm, higher = more signal, called active from +8 up or from −8 down.
Test [12] deals with XIP peptide (Xip251-270). As to the kind of experiment: compounds binding XIP fragment 251-270 – biochemical, small-molecule microarray, fluorescence 635/667 nm, 0.5 µg/mL protein, primary screen (AID 1183). The following applies: fluorescence 635 nm, higher = more signal.
The nature of test [13]: blood-stage malaria parasite viability loss – strain 3D7, DAPI fluorescence, 100 nL, primary screen (AID 1184).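 Further: parasites grown inside human red blood cells in medium with human serum.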 The following applies: P. falciparum 3D7 growth, 3 d, higher = more signal.
Test [14] deals with Homeobox protein Hox-A13 (Mus musculus) (UniProt Q62424). As to the kind of experiment: disruptors of Hoxa13 oligonucleotide interaction – biochemical, fluorescence polarization, labeled oligonucleotide, primary screen (AID 1185). The following applies: Hoxa13:DNA binding, 15 min, higher = more signal, called active from +8 up or from −8 down. Background: In fluorescence polarisation assays a small probe gives low polarisation when free and higher when bound to something large.

Test [15] can be described thus: blockers of DNA damage checkpoint Chk1 activation – imaging, HeLa, hydroxyurea, phospho-Chk1 antibody, percent positive cells, primary screen (AID 1186). The conditions noted are these: hydroxyurea-induced phospho-Chk1 immunofluorescence imaging, higher = more signal.
A short description of test [16]: blockers of DNA damage checkpoint Chk1 activation – imaging, HeLa, hydroxyurea, phospho-Chk1 nuclear intensity, primary screen (AID 1187). The conditions noted are these: hydroxyurea-induced phospho-Chk1 immunofluorescence imaging, higher = more signal.

Sequence of Homeobox protein Hox-A13 (Mus musculus) (Q62424 whole entry, looked up): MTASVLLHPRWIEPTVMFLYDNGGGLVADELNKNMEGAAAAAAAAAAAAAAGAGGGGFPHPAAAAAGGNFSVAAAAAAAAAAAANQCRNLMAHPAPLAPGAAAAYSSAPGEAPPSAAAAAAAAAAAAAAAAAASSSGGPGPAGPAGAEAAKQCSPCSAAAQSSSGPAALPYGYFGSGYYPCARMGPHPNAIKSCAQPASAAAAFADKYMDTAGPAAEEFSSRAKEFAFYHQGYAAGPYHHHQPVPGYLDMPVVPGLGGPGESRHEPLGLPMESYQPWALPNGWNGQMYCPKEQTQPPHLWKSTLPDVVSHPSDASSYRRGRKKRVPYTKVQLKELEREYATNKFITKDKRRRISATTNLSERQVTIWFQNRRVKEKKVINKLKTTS
Sequence of E3 ubiquitin-protein ligase XIAP (Homo sapiens) (P98170 whole entry, looked up, the tested form may be a part): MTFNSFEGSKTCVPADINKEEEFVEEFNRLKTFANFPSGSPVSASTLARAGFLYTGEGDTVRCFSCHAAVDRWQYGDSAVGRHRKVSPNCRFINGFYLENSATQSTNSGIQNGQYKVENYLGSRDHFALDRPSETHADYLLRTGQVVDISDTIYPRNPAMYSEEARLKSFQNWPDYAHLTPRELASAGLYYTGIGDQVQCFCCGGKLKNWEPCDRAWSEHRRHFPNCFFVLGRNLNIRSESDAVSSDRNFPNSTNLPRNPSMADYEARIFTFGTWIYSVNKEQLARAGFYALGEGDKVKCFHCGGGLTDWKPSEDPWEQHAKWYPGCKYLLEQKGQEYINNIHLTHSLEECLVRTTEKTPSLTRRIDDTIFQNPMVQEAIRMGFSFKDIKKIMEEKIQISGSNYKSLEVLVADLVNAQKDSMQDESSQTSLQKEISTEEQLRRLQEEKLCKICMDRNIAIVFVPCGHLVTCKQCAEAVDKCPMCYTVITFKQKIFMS
Sequence of Dihydroorotate dehydrogenase (quinone), mitochondrial (Plasmodium falciparum (isolate 3D7)) (Q08210 whole entry, looked up): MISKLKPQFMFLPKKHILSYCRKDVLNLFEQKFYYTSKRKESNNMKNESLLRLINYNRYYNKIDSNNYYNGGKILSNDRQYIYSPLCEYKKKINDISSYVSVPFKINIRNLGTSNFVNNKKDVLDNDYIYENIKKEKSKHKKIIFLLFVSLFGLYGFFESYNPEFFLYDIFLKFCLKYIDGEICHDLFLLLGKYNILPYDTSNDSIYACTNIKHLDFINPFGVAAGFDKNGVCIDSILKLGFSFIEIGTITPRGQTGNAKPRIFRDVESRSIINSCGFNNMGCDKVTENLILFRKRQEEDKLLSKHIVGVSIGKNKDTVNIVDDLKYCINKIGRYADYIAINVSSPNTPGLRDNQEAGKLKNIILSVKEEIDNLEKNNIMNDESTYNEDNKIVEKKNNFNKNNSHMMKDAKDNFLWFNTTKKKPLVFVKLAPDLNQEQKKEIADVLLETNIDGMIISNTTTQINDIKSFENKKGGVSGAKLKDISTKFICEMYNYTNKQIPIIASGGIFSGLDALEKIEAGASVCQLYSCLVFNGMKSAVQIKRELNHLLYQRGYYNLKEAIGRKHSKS

For `CCCCCN1CC=CC23O[C@@H]4/C=C\CCC(C)OC(=O)C4[C@H]2C(=O)N(C(CO)C(C)C)[C@@H]3C1=O` (some centres undefined), the z-score was 0.713 in [1]; -0.82 (inactive) in test [2]; -0.502 (inactive) in test [3]; 0.193 (inactive) in test [5]; -0.116 (inactive) in test [6]; 0.451 (inactive) in [7]. Moreover, the z-score was 0.236 (inactive) in test [8]; 1.41 in [9]; -1.07 in test [13]; -5.72 (inactive) in test [14]; -0.584 (inactive) in test [15]; -0.113 (inactive) in test [16]. Further, the composite z-score is -1.74 (inactive) in test [4], 0.0627 in [10], 0.733 (inactive) in test [11] and 0.761 in test [12].
As to `CCCCCCCCCCC(O)C1C=CC2C(=O)N(c3ccccc3)C(=O)C2N1Nc1ccc(C#N)cc1` (centres undefined), the z-score is -2.08 in test [1]; 1.18 (inactive) in test [2]; -0.653 (inactive) in test [3]; 0.571 (inactive) in test [5]; 1.25 (inactive) in test [6]; -0.275 (inactive) in [7]. The z-score is 0.598 (inactive) in [8]; -2.09 in [9]; -0.562 in [13]; -1.23 (inactive) in test [14]; 0.0905 (inactive) in test [15]; 0.15 (inactive) in test [16]. The composite z-score was 0.481 (inactive) in [4], 1.38 in test [10], 1.53 (inactive) in [11] and 0.419 in [12].
On to `[N-]=[N+]=Nc1ccccc1C[C@@]1(C(=O)NCCN2CCOCC2)N=C(c2ccc(OCCCO)cc2)O[C@@H]1c1ccccc1N=[N+]=[N-]`, for which the z-score in [1] was -1.02; in test [2], -3.4 (inactive); in [3], -2.12 (inactive); in [5], -0.124 (inactive); in [6] it was 0.26 (inactive); in test [7], -0.229 (inactive). In addition, the z-score is -1.02 (inactive) in [8]; -2.02 in test [9]; -2.49 in [13]; -5.26 (inactive) in test [14]; -0.303 (inactive) in [15]; -0.523 (inactive) in test [16]. For the same molecule, the composite z-score in test [4] is 0.322 (inactive); in test [10] it was 0.17; in test [11], 0.361 (inactive); in test [12] it was 0.846.
As to `CO[C@H]1O[C@H](CO)[C@@H](OC(=O)Nc2ccc(Br)cc2)[C@@H]2OC(=O)[C@@H](Cc3ccccc3)C/C=C/C[C@H](Cc3ccccc3)C(=O)O[C@@H]12`, the z-score in test [1] was -1.2; in test [2], -0.0671 (inactive); in test [3], -3.25 (inactive); in test [5] it was 0.193 (inactive); in [6] it was 1.59 (inactive); in [7], 0.547 (inactive). The z-score in [8] is 0.347 (inactive); in test [9], -4.07; in test [13], -0.683; in test [14], -1.27 (inactive); in [15], -0.324 (inactive); in test [16] it was 0.406 (inactive). Further, the composite z-score in [4] was -1.25 (inactive); in test [10], 0.289; in test [11], 0.491 (inactive); in [12], 0.693.
On to `C=CCNC(=O)[C@@H]1[C@H]2C(=O)O[C@H](c3ccccc3)[C@H](c3ccccc3)N2[C@H](c2ccccc2OCCO)[C@@]12C(=O)Nc1ccc(C#CCCO)cc12`, for which the z-score is 0.282 in test [1]; 0.634 (inactive) in [2]; 0.373 (inactive) in test [3]; 4.62 (inactive) in [5]; 1.96 (inactive) in [6]; -1.09 (inactive) in [7]. The z-score in test [8] is -2.17 (inactive); in test [9], -0.315; in [13] it was -2.22; in test [14], -3.84 (inactive); in [15], -0.38 (inactive); in [16], -0.262 (inactive). Besides, the composite z-score in [4] is 1.22 (inactive); in test [10], 0.0461; in test [11], 0.712 (inactive); in test [12], 0.596.
For the molecule `[N-]=[N+]=Nc1ccccc1C[C@]1(C(=O)NCC(O)CO)COC(c2ccc(OCCCO)cc2)=N1` (some centres undefined), the z-score in [1] was 0.586; in test [2], -0.226 (inactive); in [3], 0.303 (inactive); in test [5], 1.19 (inactive); in test [6], 1.73 (inactive); in [7], 0.87 (inactive). In addition, the z-score in [8] was -0.155 (inactive); in test [9], 0.747; in [13] it was -1.57; in [14], -6.04 (inactive); in test [15] it was 0.0856 (inactive); in [16], 0.636 (inactive). Also, the composite z-score was 1 (inactive) in [4], 0.0449 in [10], -0.0462 (inactive) in [11] and 0.106 in [12].
For the molecule `COCCCNC(=O)[C@@]1(Sc2ccc(C)cc2)CC(=O)N(C2Cc3ccccc3C2)[C@@H]1c1ccc(CO)cc1`, the z-score in [1] is 0.183; in [2], -0.153 (inactive); in [3], 0.307 (inactive); in test [5], 0.779 (inactive); in [6], -1.35 (inactive); in test [7], 0.897 (inactive). The z-score in test [8] is 0.568 (inactive); in test [9] it was 0.222; in test [13], -1.52; in [14], -3.56 (inactive); in test [15] it was -0.0691 (inactive); in test [16], 0.0579 (inactive). The composite z-score was -0.277 (inactive) in test [4], -0.0367 in test [10], 0.33 (inactive) in test [11] and 0.446 in [12].
As to `COCCOC(=O)N1C(=O)[C@@]2(c3cc(C#CC4(O)CCCCCC4)ccc31)[C@H](C(=O)N1CCc3cc(OC)c(OC)cc3C1)[C@H]1C(=O)O[C@H](c3ccccc3)[C@H](c3ccccc3)N1[C@@H]2c1ccc(OCCO)cc1`, the z-score in test [1] was -0.614; in [2], 1.66 (inactive); in test [3] it was -0.935 (inactive); in test [5] it was 3.41 (inactive); in test [6], 2.54 (inactive); in test [7], -0.201 (inactive). The z-score in [8] is 0.389 (inactive); in test [9], -0.607; in test [13], -2.25; in [14] it was 2.15 (inactive); in test [15], -0.149 (inactive); in test [16], -0.247 (inactive). In addition, the composite z-score in test [4] was -0.494 (inactive); in test [10], 0.107; in [11] it was 0.402 (inactive); in test [12] it was 0.62.
As for `COC(=O)[C@@]1(Cc2ccc(OC)cc2)[C@H]2c3cc(C(=O)N4CCCC4)n(CCO)c3C[C@H]2CN1C(=O)c1ccccc1`, the z-score in [1] is -1.39; in test [2], 0.91 (inactive); in test [3], -2.2 (inactive); in test [5] it was 0.632 (inactive); in test [6] it was 0.941 (inactive); in test [7], -0.614 (inactive). Besides, the z-score in test [8] is -1.21 (inactive); in test [9], -0.861; in test [13], -1.72; in test [14], -5.06 (inactive); in [15] it was 1.33 (inactive); in test [16], 0.404 (inactive). For the same molecule, the composite z-score in test [4] is -0.203 (inactive); in [10] it was 0.311; in [11], 0.675 (inactive); in test [12] it was 0.643.
